# Laboratory results: the supplement of paper PMC4466140
# Biological target: AgAbp1
# Assay: SPOT peptide array binding signal intensity (averaged, normalized) (arbitrary units (background-subtracted, floor 0; scale differs between SH3 domains)); higher = stronger binding of the SH3 domain to the peptide
# Method in brief: (§1)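 Spot intensities were captured after detection with anti-GST antibody, an HRP-linked anti-mouse secondary and luminol, and quantified with Genespotter. The probes were GST-fused SH3 domains from four yeast species, produced in E. coli BL21(DE3), purified on glutathione Sepharose and incubated at 10 μg/ml overnight at 4°C on cellulose-bound synthetic 15-mer peptides with cysteines replaced by serines. Binding signal is the normalized, background-subtracted spot intensity averaged over replicates, and its arbitrary units differ between domains.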
row,Binder,SPOT peptide array binding signal intensity
1,IRMPSNPALPKKLLN,194

# Biological target: AgBbc1
# Assay: as above
# Method in brief: as §1
row,Binder,SPOT peptide array binding signal intensity
1,IRMPSNPALPKKLLN,40

# Biological target: AgBem1-D1
# Assay: as above
# Method in brief: as §1
row,Binder,SPOT peptide array binding signal intensity
1,IRMPSNPALPKKLLN,431

# Biological target: AgBzz1-D1
# Assay: as above
# Method in brief: as §1
row,Binder,SPOT peptide array binding signal intensity
1,IRMPSNPALPKKLLN,10

# Biological target: AgBzz1-D2
# Assay: as above
# Method in brief: as §1
row,Binder,SPOT peptide array binding signal intensity
1,IRMPSNPALPKKLLN,10

# Biological target: AgCyk3
# Assay: as above
# Method in brief: as §1
row,Binder,SPOT peptide array binding signal intensity
1,IRMPSNPALPKKLLN,1

# Biological target: AgFus1
# Assay: as above
# Method in brief: as §1
row,Binder,SPOT peptide array binding signal intensity
1,IRMPSNPALPKKLLN,806

# Biological target: AgHof1
# Assay: as above
# Method in brief: as §1
row,Binder,SPOT peptide array binding signal intensity
1,IRMPSNPALPKKLLN,59.5

# Biological target: AgHse1
# Assay: as above
# Method in brief: as §1
row,Binder,SPOT peptide array binding signal intensity
1,IRMPSNPALPKKLLN,367

# Biological target: AgLsb1
# Assay: as above
# Method in brief: as §1
row,Binder,SPOT peptide array binding signal intensity
1,IRMPSNPALPKKLLN,2.5

# Biological target: AgLsb4
# Assay: as above
# Method in brief: as §1
row,Binder,SPOT peptide array binding signal intensity
1,IRMPSNPALPKKLLN,21.5

# Biological target: AgMyo5
# Assay: as above
# Method in brief: as §1
row,Binder,SPOT peptide array binding signal intensity
1,IRMPSNPALPKKLLN,1.75

# Biological target: AgNbp2
# Assay: as above
# Method in brief: as §1
row,Binder,SPOT peptide array binding signal intensity
1,IRMPSNPALPKKLLN,308

# Biological target: AgRvs167
# Assay: as above
# Method in brief: as §1
row,Binder,SPOT peptide array binding signal intensity
1,IRMPSNPALPKKLLN,2.33

# Biological target: AgSho1
# Assay: as above
# Method in brief: as §1
row,Binder,SPOT peptide array binding signal intensity
1,IRMPSNPALPKKLLN,852

# Biological target: AgSla1-D1-D2
# Assay: as above
# Method in brief: as §1
row,Binder,SPOT peptide array binding signal intensity
1,IRMPSNPALPKKLLN,16

# Biological target: AgSla1-D3
# Assay: as above
# Method in brief: as §1
row,Binder,SPOT peptide array binding signal intensity
1,IRMPSNPALPKKLLN,7.5

# Biological target: CaAbp1-D1
# Assay: as above
# Method in brief: as §1
row,Binder,SPOT peptide array binding signal intensity
1,IRMPSNPALPKKLLN,616

# Biological target: CaAbp1-D2
# Assay: as above
# Method in brief: as §1
row,Binder,SPOT peptide array binding signal intensity
1,IRMPSNPALPKKLLN,1080

# Biological target: CaBbc1
# Assay: as above
# Method in brief: as §1
row,Binder,SPOT peptide array binding signal intensity
1,IRMPSNPALPKKLLN,126

# Biological target: CaBem1-D1
# Assay: as above
# Method in brief: as §1
row,Binder,SPOT peptide array binding signal intensity
1,IRMPSNPALPKKLLN,444

# Biological target: CaBzz1-D1
# Assay: as above
# Method in brief: as §1
row,Binder,SPOT peptide array binding signal intensity
1,IRMPSNPALPKKLLN,314

# Biological target: CaBzz1-D2
# Assay: as above
# Method in brief: as §1
row,Binder,SPOT peptide array binding signal intensity
1,IRMPSNPALPKKLLN,247

# Biological target: CaCyk3
# Assay: as above
# Method in brief: as §1
row,Binder,SPOT peptide array binding signal intensity
1,IRMPSNPALPKKLLN,15

# Biological target: CaFus1
# Assay: as above
# Method in brief: as §1
row,Binder,SPOT peptide array binding signal intensity
1,IRMPSNPALPKKLLN,1400

# Biological target: CaHof1
# Assay: as above
# Method in brief: as §1
row,Binder,SPOT peptide array binding signal intensity
1,IRMPSNPALPKKLLN,≤ 0

# Biological target: CaHse1
# Assay: as above
# Method in brief: as §1
row,Binder,SPOT peptide array binding signal intensity
1,IRMPSNPALPKKLLN,504

# Biological target: CaLsb1
# Assay: as above
# Method in brief: as §1
row,Binder,SPOT peptide array binding signal intensity
1,IRMPSNPALPKKLLN,15.5

# Biological target: CaLsb4
# Assay: as above
# Method in brief: as §1
row,Binder,SPOT peptide array binding signal intensity
1,IRMPSNPALPKKLLN,692

# Biological target: CaMyo5
# Assay: as above
# Method in brief: as §1
row,Binder,SPOT peptide array binding signal intensity
1,IRMPSNPALPKKLLN,97.5

# Biological target: CaNbp2
# Assay: as above
# Method in brief: as §1
row,Binder,SPOT peptide array binding signal intensity
1,IRMPSNPALPKKLLN,1060

# Biological target: CaRvs167
# Assay: as above
# Method in brief: as §1
row,Binder,SPOT peptide array binding signal intensity
1,IRMPSNPALPKKLLN,65.7

# Biological target: CaRvs167-3
# Assay: as above
# Method in brief: as §1
row,Binder,SPOT peptide array binding signal intensity
1,IRMPSNPALPKKLLN,3.5

# Biological target: CaSho1
# Assay: as above
# Method in brief: as §1
row,Binder,SPOT peptide array binding signal intensity
1,IRMPSNPALPKKLLN,2070

# Biological target: CaSla1-D1-D2
# Assay: as above
# Method in brief: as §1
row,Binder,SPOT peptide array binding signal intensity
1,IRMPSNPALPKKLLN,476

# Biological target: CaSla1-D3
# Assay: as above
# Method in brief: as §1
row,Binder,SPOT peptide array binding signal intensity
1,IRMPSNPALPKKLLN,424

# Biological target: ScAbp1
# Assay: as above
# Method in brief: as §1
row,Binder,SPOT peptide array binding signal intensity
1,IRMPSNPALPKKLLN,104
